Giardia killer: Small Molecules that selectively kill Giardia lamblia: qHTS | 340,000 compounds, 0.15% hits | activity change, % at 7.66 µM, hits read low | Giardia lamblia trophozoite viability; in the data active = activity change below about -80%; inconclusive = between about -30% and that limit;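 note: parasites exposed to compound for two days anaerobically before the ATP read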
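Each well holds 100 Giardia trophozoites and compound. After two days (48 hrs) at 37 deg C in anaerobic conditions, ATP is quantified by luminescence.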
PI4K2A inh: qHTS for small molecular inhibitors of PI4K2A. Phosphatidylinositol 4-kinase type 2-alpha (Homo sapiens), Q9BTU6. purified PI4K2A, ADP-Glo luminescence, 1 h; active compounds read low. activity change, negative = inhibition, % at 76.9 µM. 420,000 compounds, 0.13% hits; in the data active = activity change below about -50%; inconclusive = mostly about -30% to -49%
Target sequence (Q9BTU6 whole entry, looked up): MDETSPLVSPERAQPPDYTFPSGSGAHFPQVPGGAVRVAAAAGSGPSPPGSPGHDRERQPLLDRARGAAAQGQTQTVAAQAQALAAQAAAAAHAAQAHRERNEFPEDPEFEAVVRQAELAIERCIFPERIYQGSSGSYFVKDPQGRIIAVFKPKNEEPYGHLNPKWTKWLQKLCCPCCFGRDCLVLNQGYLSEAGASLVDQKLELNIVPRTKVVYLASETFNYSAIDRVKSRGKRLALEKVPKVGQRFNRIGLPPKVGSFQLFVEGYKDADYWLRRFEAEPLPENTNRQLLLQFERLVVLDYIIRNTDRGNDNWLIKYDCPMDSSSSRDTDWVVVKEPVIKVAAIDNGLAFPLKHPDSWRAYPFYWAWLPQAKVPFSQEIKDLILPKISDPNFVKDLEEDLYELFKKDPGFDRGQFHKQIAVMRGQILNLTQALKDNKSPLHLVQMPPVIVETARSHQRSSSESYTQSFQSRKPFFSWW
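PI4K2A activity was measured by ADP-Glo luminescence: enzyme (4 ug/mL stock) and phosphatidylinositol (1.2 mM stock) in Tris pH 7.5/MgCl2/EGTA/Triton X-100 buffer were reacted with ATP (300 microM stock) for one hour at ambient temperature.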
Nrf2 block: Nrf2 qHTS screen for inhibitors. A549 ARE-Fluc reporter, luciferase luminescence, 18-24 h. Potency, µM (highest dose often 46 µM), usual class: inhibitors. 360,000 compounds, 2.1% hits; note: nearly all actives have a fitted effect of over 60% in size
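Two sequential reads on A549 ARE_Fluc cells exposed to compound for 18-24 h: a CellTiter-Fluor fluorescence read for viability, then a luciferase luminescence read for Nrf2/ARE activity.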
KB-3-1 tox: qHTS assay for MDR1-selective chemotherapeutics: Primary screen using the parental adenocarcinoma cell KB-3-1. KB-3-1 viability, CellTiter-Glo ATP luminescence, 72 h. Potency, µM (titrated, usually from 46.1 µM), hits mostly cytotoxic. 400,000 compounds, 1.4% hits; note: nearly all actives have a fitted effect of over 60% in size
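Viability of parental KB-3-1 cells, measured by CellTiter-Glo luminescence, followed a 72 h incubation at 37 °C with pinned compounds in phenol-red-free DMEM containing 10% FBS.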
KB-V1 MDR tox: qHTS assay for MDR1-selective chemotherapeutics: Primary screen using the drug-selected MDR subline cells KB-V1; Potency, µM (highest dose often 46.1 µM), most hits filed as cytotoxic; KB-V1 MDR cells viability, CellTiter-Glo, 72 h; AID 1347076, 2019; 400,000 compounds, 3.4% hits; note: nearly all actives have a fitted effect of over 60% in size
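Compound-treated KB-V1 multidrug-resistant cells, 72 h, 37 degrees C; viability by CellTiter-Glo. Fitted qHTS curves give the values.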
A549 tox: Nrf2 qHTS screen for inhibitors: counterscreen for cytotoxicity; Potency, µM (titrated, usually from 46 µM), hits mostly inhibitors; AID 504648, 2011; 390,000 compounds, 0.16% hits; A549 ARE-Fluc cells, CellTiter-Fluor viability, 18-24 h
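A549 ARE_Fluc cells in 5% FBS OPTI-MEM were exposed to compounds in concentration-response for 18-24 h at 37 deg C. Viability was read by CellTiter-Fluor fluorescence (Ex 405/Em 525) after 30 min, before the luciferase read.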
Of the large screens only hits and unclear results are named; the others gave an inactive call; ! = a repeat was not active. Compounds with a hit are over-represented: about 5.7% of the library has one in this group of screens. Unless noted, calls come from the whole dose curve; as a rule, active = well fitted curve in the direction sought with a large enough effect; inconclusive = small, poorly fitted or top-dose-only effect, or another doubt; inactive = no such curve, though single readings can be large; an effect the other way counts as inactive or inconclusive.

COC(=O)[C@@]1(Cc2ccc(OC)cc2)[C@H]2c3cc(C(=O)N4CCCC4)n(Cc4ccccc4)c3C[C@H]2CN1C(=O)c1ccccc1	KB-3-1 tox inconclusive, KB-V1 MDR tox 10µM (no result: Giardia killer, Nrf2 block, A549 tox)
COC(=O)c1ccc(S(=O)(=O)N2CCCN(Cc3ccc(F)cc3)CC2)n1C	Nrf2 block 13µM
O=c1c2ccccc2oc2ccc(-c3ccoc3)cc12	KB-V1 MDR tox inconclusive (no result: Giardia killer, PI4K2A inh, Nrf2 block, A549 tox)
COc1ccc(Cc2nnc(NC(=O)c3cccc([N+](=O)[O-])c3C)s2)cc1	KB-V1 MDR tox 20.6µM, A549 tox inconclusive
N#Cc1c(NC(=O)C2CCCO2)sc2c1CCCCCC2 (centres undefined)	KB-V1 MDR tox 18µM
C=CCN1[C@H](C#N)[C@@H](c2ccc(C#Cc3cccc(OC)c3)cc2)[C@H]1CO	none (no result: Giardia killer, Nrf2 block, KB-3-1 tox, KB-V1 MDR tox, A549 tox)
Oc1cccc2ccc(/C=C/c3cccs3)nc12	KB-3-1 tox inconclusive (no result: Nrf2 block)
Cc1cc(C=CC#N)cc(C)c1Nc1nc(Nc2ccc3c(c2)OCO3)c2[nH]cnc2n1	KB-3-1 tox 18µM, KB-V1 MDR tox inconclusive (no result: Giardia killer, PI4K2A inh, Nrf2 block, A549 tox)
Cc1ccc(NC(=O)C2CCN(c3nnc(-n4cccc4)s3)CC2)cc1C	none (no result: Giardia killer, Nrf2 block, KB-3-1 tox, KB-V1 MDR tox, A549 tox)
Cn1c(-c2ccc3c(c2)OCO3)cnc1NCc1ccccc1	KB-3-1 tox inconclusive, KB-V1 MDR tox 13µM
O=C(Nc1ccccc1)N1CCCC(c2nc(-c3ccc(F)cc3)no2)C1 (centres undefined)	Nrf2 block inconclusive, KB-V1 MDR tox inconclusive
CC(C)(C)SCCNC(=O)c1ccccc1	none (no result: Nrf2 block)
O=C(NC1CCCCC1)C(c1ccco1)N(Cc1cccs1)C(=O)Cn1nnc2ccccc21 (centres undefined)	KB-V1 MDR tox 5.2µM
CC(C)N(C(=O)[C@H]1CC(CC(=O)NCC23CC4CC(CC(C4)C2)C3)C(=O)N2CCc3c([nH]c4ccccc34)[C@]12C)C(C)C (some centres undefined)	Nrf2 block 26µM, A549 tox inconclusive
Cc1ccc(C)c(NC(=O)CSc2ccc(S(=O)(=O)N3CCCC3)cn2)c1	none
Cc1cc2ncn(-c3ncnc4sc5c(c34)CCCC5)c2cc1C	none (no result: Nrf2 block)
COc1ccc(CNC(=O)CSc2ccc(Br)cc2)cc1OC	Nrf2 block 23µM
COc1cccc2sc(Nc3nnc(-c4ccccc4Cl)o3)nc12	KB-3-1 tox inconclusive, A549 tox inconclusive
Cc1cc(SCC(=O)N(C)CC(=O)Nc2ccc(F)cc2)nc2ccccc12	KB-V1 MDR tox 5.2µM
c1nc(N2CCCCCC2)c2[nH]cnc2n1	KB-V1 MDR tox 23µM
CC1CCCN(C(=O)N2c3ccccc3Sc3ccccc32)C1 (centres undefined)	Nrf2 block 16µM, KB-V1 MDR tox inconclusive, A549 tox inconclusive
CC(Sc1nc2ccccc2n1C)C(=O)NC(c1ccccc1)c1ccccc1 (centres undefined)	KB-V1 MDR tox 8.2µM, A549 tox inconclusive
CN(C(=O)c1ccc(Oc2ccc([N+](=O)[O-])cc2)cc1)C1CCCCC1	Nrf2 block 25.9µM
c1ccc(C[n+]2cccc(-c3ccccc3)c2)cc1	Nrf2 block 18µM, KB-3-1 tox inconclusive
COc1ccc(NC(=O)COC(=O)Cn2cnc3ccccc32)cc1	none
Nc1c2ccccc2nc2ccccc12	Nrf2 block 20.6µM, KB-3-1 tox 5.17µM, KB-V1 MDR tox 2.06µM!, A549 tox inconclusive
CCOC(=O)C1(CCc2ccccc2)CCN(Cc2ccc(O)cc2)CC1	none
CC(C)C(=O)N1CCC(Oc2cccnc2)CC1	none (no result: Giardia killer, Nrf2 block, KB-3-1 tox, KB-V1 MDR tox, A549 tox)
Cc1ccc(NC(=S)NNC(=O)CSc2nc3sc4c(c3c(=O)n2-c2ccccc2)CCCC4)cc1	none (no result: Giardia killer, Nrf2 block, KB-3-1 tox, KB-V1 MDR tox, A549 tox)
Cc1cc(C)n(CCc2nc(-c3ccc(C(C)(C)C)cc3)cs2)n1	Nrf2 block inconclusive, KB-V1 MDR tox 16.4µM
COc1ccccc1/C=C/C(=O)N1CCN(S(=O)(=O)c2cc(C)ccc2C)CC1	Nrf2 block 16.4µM
Cc1ccc(NC(=S)N/N=C/c2ccc(Cl)c([N+](=O)[O-])c2)cc1	none
COC(=O)[C@@]12CCCCC3=C1N(CCC3)C(=O)[C@H]2CC(=O)NCc1ccc(OC)c(OC)c1	none (no result: Giardia killer, Nrf2 block, KB-3-1 tox, KB-V1 MDR tox, A549 tox)
O=C(NC1CCCCC1)C(c1ccco1)N(CCc1ccccc1)C(=O)C(F)(F)F (centres undefined)	KB-3-1 tox inconclusive, KB-V1 MDR tox 7.3µM
CCCCCn1ncc2c3sc(C)cc3n(C)c2c1=O	Nrf2 block inconclusive (no result: Giardia killer, PI4K2A inh, KB-3-1 tox, KB-V1 MDR tox)
Cc1cc(/C=C2/SC(=S)N(c3cccc(Cl)c3)C2=O)c(C)n1-c1cccnc1	Nrf2 block inconclusive
O=C(NC1CCCCCC1)c1c(O)nc2sccn2c1=O	Nrf2 block inconclusive, KB-3-1 tox inconclusive, KB-V1 MDR tox 15µM
O=C(CC1C(=O)NCCN1Cc1ccc(-c2ccccc2)cc1)NCC1CC1 (centres undefined)	Nrf2 block 23µM, KB-V1 MDR tox inconclusive, A549 tox inconclusive
CCc1ccc(NC(=O)Cn2c(=O)n(CCC(=O)NCCc3ccc(Cl)cc3)c(=O)c3ccccc32)cc1	none (no result: Giardia killer)
O=[N+]([O-])c1cccc(CN2C(COCc3ccccc3)CCC=CS2(=O)=O)c1 (centres undefined)	none (no result: PI4K2A inh, KB-3-1 tox, KB-V1 MDR tox)
O=CNc1ccc(/C=C/c2ccnc3ccccc23)cc1	none (no result: Giardia killer, PI4K2A inh, Nrf2 block, A549 tox)
CCc1ccc(C(=O)NN(C(=O)c2ccc(CC)cc2)C(C)(C)C)cc1	KB-3-1 tox inconclusive, KB-V1 MDR tox 7.3µM, A549 tox inconclusive
N#CN=c1snc(-c2ccccc2Cl)n1-c1ccccc1Cl	none (no result: PI4K2A inh)
Cn1nc(-c2ccccc2)c(CSc2ccccc2Cl)c1Cl	KB-3-1 tox inconclusive, KB-V1 MDR tox 12µM
O=C(NCc1ccco1)/C(=C/c1cccc(C(F)(F)F)c1)c1nc2ccccc2[nH]1	KB-3-1 tox inconclusive, KB-V1 MDR tox 21µM
Cc1ccc(NC(=S)NCC23C=CC(O2)C2C(=O)N(c4ccc(C)cc4)C(=O)C23)cc1 (centres undefined)	KB-V1 MDR tox 13µM
